For this experiment, the target named is Calcium and integrin-binding protein 1 (Homo sapiens) (UniProt Q99828). In words: Primary qHTS for Identification of Calcium Integrin Binding Protein 1 (CIB1) Competitor (AID 1508620).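 Further: GST tagged CIB1 binding a fluorescein labelled alphaIIb integrin peptide tracer; top concentration of the series differs between compounds.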 The essentials: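 CIB1-GST (1 uM final) and compound incubated 15 min at room temperature before adding FITC-alphaIIb peptide tracer (100 nM final). Competition for binding read by fluorescence polarization (ex 480, em 540) after another 15 min at room temperature.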
Chain of Calcium and integrin-binding protein 1 (Homo sapiens) (Q99828 whole entry, looked up): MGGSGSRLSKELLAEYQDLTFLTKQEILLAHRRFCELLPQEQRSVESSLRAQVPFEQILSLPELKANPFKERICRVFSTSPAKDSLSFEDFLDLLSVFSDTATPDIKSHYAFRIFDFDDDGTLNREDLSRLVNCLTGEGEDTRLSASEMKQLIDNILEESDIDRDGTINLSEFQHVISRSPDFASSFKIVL

Results filed as inconclusive are left out. A call without a number means that no potency is given here. The source made the active and inactive calls. The call rests on the fitted dose curve; in most records, active means well fitted inhibition curve with a large enough effect; inconclusive means small, poorly fitted or top-dose-only effect; inactive means flat fitted curve, though single readings scatter.

90 compounds from PubChem BioAssay (NCATS) can be followed below.

On to `CC(=O)Nc1sc2c(c1-c1ccc3[nH]ccc3c1)CCNC2`, for which the Potency result is “inactive”.

For the compound `Cc1ccc(NS(=O)(=O)c2ccc3ccccc3c2)cc1C`, the Potency result is “inactive”.

In the case of `O=[N+]([O-])c1ccc([S+](=O)([O-])N2CCN([S+](=O)([O-])c3ccc4c(c3)OCCO4)CC2)c([N+](=O)[O-])c1`, the Potency result is “inactive”.

For `Cc1ccc(OCCn2c(CCNC(=O)Cc3cc(F)ccc3F)nc3ccccc32)cc1`, the Potency entry is “inactive”.

As to `COc1cc(F)c(S(=O)(=O)N2CCCN(S(=O)(=O)c3cccc(N)c3)CC2)c(F)c1`, the Potency entry is “inactive”.

On to `COc1ccc(-c2ccc3ncnc(NCCc4cnc[nH]4)c3c2)cc1OC`, for which the Potency result was “inactive”.

Regarding `N#Cc1nc(NCC(F)F)nc(Nc2cc(F)cc(F)c2)n1`, the Potency entry was “inactive”.

For `Cc1ccccc1C(=O)N1CCc2cc(-c3cccc(NC(=O)Cc4ccc5c(c4)OCO5)c3)ccc21`, the Potency entry was “inactive”.

As to `Cc1ccc(-c2nn3c(-c4ccccc4)nnc3s2)cc1NC(=O)c1ccc(-c2cccc(Cl)c2)o1`, the Potency entry is “inactive”.

`COc1ccc(/C=C2/C(=O)Nc3ccccc32)cc1O`: the Potency entry was “inactive”.

As to `c1ccc(CNc2nc(-c3cccs3)nc3ccccc23)cc1`, the Potency result is “inactive”.

Turning to `Cn1cccc1CN=C1NC2=C(C(=O)CCC2)C(c2[nH]ncc2Cl)N1` (stereo not given), the Potency result is “inactive”.

On to `O=C1NC(=O)/C(=C/c2ccco2)N1`, for which the Potency result is “inactive”.

For the compound `CC(C)(C)OC(=O)N1CCN(c2ccc(NCc3occc3-c3ccc(C#N)cc3)cc2)CC1`, the Potency entry was “inactive”.

Regarding `CCOC(=O)C1CCN(C(=O)C2(NC(=O)Nc3ccccc3Cl)CC2)CC1`, the Potency entry was “inactive”.

As to `Cc1nc(NCc2ccc(-c3ccnc(C(F)(F)F)c3)cc2)c2ccccc2n1`, the Potency result was “inactive”.

Regarding `Cc1ccc(-c2ccc(=O)n(CC(=O)N(C)[C@@H](C)c3ccccc3)n2)cc1`, the Potency entry was “inactive”.

Turning to `COc1ccccc1-c1ncc(C)c(NCc2ccc(-c3cccnc3)cc2)n1`, the Potency result is “inactive”.

In the case of `O=C(O)c1ccc2c(c1)C(=O)N([C@]1(C(=O)O)CC1c1ccccc1)C2=O` (stereo not given in full), the Potency result is “inactive”.

With `Fc1cc(F)cc(Nc2nc(NC3CCCC3)nc(C3CO3)n2)c1` (stereo not given), the Potency entry is “inactive”.

Consider `COc1cccc(CN2C(=O)c3ccccc3NC2c2ccc(OC)c(COc3c(C)cc(NC(C)=O)cc3C)c2)c1` (stereo not given), for which the Potency entry was “inactive”.

Turning to `Cc1nnc(-c2ccccc2)n1CCCn1ccnc1`, the Potency result is “inactive”.

In the case of `Cc1nc(C)c(-c2ccc3ncnc(N(C)Cc4sccc4C)c3c2)s1`, the Potency result was “inactive”.

For `Cc1cc(C)nc(NC(=S)N2CCN(c3ccc(N4CCCC4)nn3)CC2)c1`, the Potency result is “inactive”.

With `CC(C)c1ccccc1-c1ncc(F)c(NCc2ccc(-c3cccnc3)s2)n1`, the Potency result is “inactive”.

Take `N#Cc1nc(Nc2cccc3ccccc23)nc(NC2CCCC2)n1`: the Potency result was “inactive”.

Take `Cc1cc(C)nc(NC(=S)N2CCN(c3nncs3)CC2)c1`: the Potency entry was “inactive”.

`C#CCOc1ccc(C(C)=O)cc1-c1nnc2n1N=C(c1ccc(OC)c(O[C@@H]3CCOC3)c1)CS2`: the Potency entry was “inactive”.

`O=Cc1nc(Nc2cc(F)cc(F)c2)nc(NC2CCCC2)n1`: the Potency result was “inactive”.

As for `Cc1noc(Nc2sc3c(c2-c2nc4ccccc4s2)CCNC3)n1`, the Potency result was “inactive”.

For the compound `Cc1cc(C)nc(NC(=S)N2CCN(c3nccc4occc34)CC2)c1`, the Potency result is “inactive”.

For `Cc1c(C(=O)NCC2CCCO2)[nH]c2c1C(=O)CCC2` (stereo not given), the Potency result was “inactive”.

Turning to `Cc1cc(C)nc(NC(=S)N2CCN(c3ccc(C(F)(F)F)cn3)CC2)c1`, the Potency entry is “inactive”.

Regarding `O=C(Nc1ccc(F)c(C(F)(F)F)c1)Nc1ccc(-c2ccncc2)s1`, the Potency entry was “inactive”.

Consider `CC(=O)Nc1cccc(S(=O)(=O)N2CCN(S(=O)(=O)c3c(F)cccc3F)CC2)c1`, for which the Potency entry was “inactive”.

With `COc1cccc(C2=Nn3c(nnc3-c3cc(OC)ccc3OC)SC2)c1`, the Potency entry was “inactive”.

Consider `c1nc(NCCC2CCCO2)c2cc(-c3ccc4c(c3)OCO4)ccc2n1` (stereo not given), for which the Potency result was “inactive”.

As for `Fc1ccccc1-c1ccc(Nc2nc(-c3ccncc3)nc3ccccc23)cc1F`, the Potency result was “inactive”.

In the case of `CN(Cc1ccco1)c1ncnc2ccc(-c3ccc4c(c3)OCCO4)cc12`, the Potency result was “inactive”.

For `N#Cc1c(-c2ccc3c(c2)OCO3)no[n+]1[O-]`, the Potency entry was “inactive”.

In the case of `O=S(=O)(c1c(F)cccc1F)C1CCN(S(=O)(=O)c2ccc3c(c2)OCCO3)CC1`, the Potency entry was “inactive”.

Take `COc1cc(O)c(C(CC(=O)N2CCC(c3ccccc3)CC2)c2ccc(OC)c(OC)c2)c(OC)c1` (stereo not given): the Potency entry was “inactive”.

For `NC(=O)C1CCN(c2nc(-c3cccc4sc5ccccc5c34)cs2)CC1`, the Potency result is “inactive”.

For `Cc1ccc(NS(=O)(=O)c2ccc3c(ccn3C)c2)cc1C`, the Potency result is “inactive”.

With `CCOc1ccc(C(=O)Nc2ccc(-c3nn[nH]n3)cc2)cc1[N+](=O)[O-]`, the Potency result is “inactive”.

For `CC(=O)c1ccc(NC(=O)c2cnn3c(C)cc(C)nc23)cc1`, the Potency result was “inactive”.

As to `O=C(O)CNc1cccc(-c2nn3c(=O)cc(N4CCNCC4)nc3s2)c1`, the Potency entry was “inactive”.

Take `Cc1ccc(OCCn2c(CCNC(=O)CCc3ccccc3Br)nc3ccccc32)cc1`: the Potency entry was “inactive”.

Take `O=c1c2ccccc2nc2sc(Nc3ccc(Oc4ccccc4)cc3)nn12`: the Potency result is “inactive”.

On to `COC(=O)c1c(-c2ccccc2)no[n+]1[O-]`, for which the Potency result is “inactive”.

In the case of `Cc1ccc(OCCn2c(CCNC(=O)C3CCN(C(=O)OC(C)(C)C)CC3)nc3ccccc32)cc1`, the Potency entry is “inactive”.

With `COc1cccc(C2c3c(ncn(-c4ccccc4C)c3=N)Oc3ccc4ccccc4c32)c1` (stereo not given), the Potency entry is “inactive”.

Turning to `COc1ccc(C2Nc3ccccc3C(=O)N2Cc2ccco2)cc1` (stereo not given), the Potency result is “inactive”.

`C#CCOc1ccc(-c2nnc3n2N=C(c2ccc(OC)c(OCC(C)=O)c2)CS3)cc1`: the Potency entry is “inactive”.

With `CN1CCN(c2cc(-c3nc(Nc4ccc(F)c(F)c4)c4ccccc4n3)ccn2)CC1`, the Potency entry was “inactive”.

In the case of `O=S(=O)(NC1CCC(CNS(=O)(=O)c2c(F)cccc2F)CC1)c1ccc2c(c1)OCCO2` (stereo not given), the Potency entry is “inactive”.

In the case of `COc1ccc(CN2C(=O)c3ccccc3NC2c2ccc(OC)c(COc3ccc(NC(C)=O)cc3)c2)cc1` (stereo not given), the Potency result was “inactive”.

Take `O=S1(=O)N=C(Oc2cccc(-c3ccccc3)c2)c2ccccc21`: the Potency entry is “inactive”.

On to `CC(C)(C)OC(=O)NC1CCN(c2nc(-c3ccc(Br)cc3)cs2)CC1`, for which the Potency entry is “inactive”.

Consider `CC(=O)Nc1cccc(OCc2cccc(C3Nc4ccccc4C(=O)N3Cc3ccco3)c2)c1` (stereo not given), for which the Potency result is “inactive”.

On to `O=C(OCC#CCSc1nnc(-c2ccc3ccccc3c2)o1)c1cccc(F)c1`, for which the Potency entry is “inactive”.

For `COc1ccc(C2Nc3ccccc3C(=O)N2Cc2ccco2)cc1CSc1c(C)cccc1C` (stereo not given), the Potency entry was “inactive”.

Take `Cn1c2cc(Br)sc2c2cnn(Cc3c(F)cccc3F)c(=O)c21`: the Potency entry is “inactive”.

In the case of `CC1=C(C(=O)Nc2nc3ccccc3s2)C2(CCCC2)N=C(Nc2nc3ccccc3o2)N1`, the Potency entry is “inactive”.

For the compound `O=c1c2ccccc2nc2sc(Nc3cccc(N4CCNCC4)c3)nn12`, the Potency entry is “inactive”.

As to `CC(C)COc1ccc(-c2csc(N3CCC(C(N)=O)CC3)n2)cc1`, the Potency entry is “inactive”.

As for `Cc1nnc(-c2cnn(C)c2N)n1CCCn1ccnc1`, the Potency result was “inactive”.

As for `COc1ccccc1NC(=O)C(OC(=O)CNC(=O)c1ccccc1)c1ccccc1` (stereo not given), the Potency entry is “inactive”.

For `CC(=O)Nc1sc2c(c1-c1nc3ccccc3s1)CCS(=O)(=O)C2`, the Potency result was “inactive”.

On to `O=S(=O)(Nc1nc(-c2ccccc2C(F)(F)F)nc2ccccc12)c1ccc(-c2ccnc(C(F)(F)F)c2)cc1`, for which the Potency result is “inactive”.

As for `Cn1nnnc1Sc1ncnc2scc(-c3ccc(Cl)cc3)c12`, the Potency entry was “inactive”.

Take `Fc1cccc(CSc2nc3ncc(Br)cc3[nH]2)c1`: the Potency result is “inactive”.

Consider `Cc1ccc(OCCn2c(CCNC(=O)c3cccc(Br)c3)nc3ccccc32)cc1`, for which the Potency entry was “inactive”.

Turning to `CC(=O)c1ccc(N2CCN(C(=O)c3ccc4c(c3)CCC(=O)N4)CC2)cc1`, the Potency result was “inactive”.

Regarding `Cc1ccc(NS(=O)(=O)c2ccc3c(c2)CCC(=O)N3)cc1`, the Potency entry is “inactive”.

With `CNc1oc(-c2cccc(Cl)c2)nc1C#N`, the Potency entry was “inactive”.

`COc1ccc(CN2C(=O)c3ccccc3NC2c2ccc(OC)c(COc3c(C)cc(NC(C)=O)cc3C)c2)cc1` (stereo not given): the Potency result is “inactive”.

In the case of `COc1ccc(-c2nnc3n2N=C(c2ccc(OC)c(OC)c2)CS3)c(OC)c1`, the Potency result is “inactive”.

Consider `Cc1ccc(-c2ccc(C(C)Nc3nc(-c4ccccc4C(C)C)ncc3C)cc2)cn1` (stereo not given), for which the Potency entry was “inactive”.

Regarding `O=C(O)c1ccc2c(c1)C(=O)N([C@H](Cc1c3ccccc3cc3ccccc13)C(=O)O)C2=O`, the Potency entry was “inactive”.

Take `O=C1Cc2cc(S(=O)(=O)N3CCN(c4ccc(O)cc4)CC3)ccc2N1`: the Potency result is “inactive”.

`O=C(c1ccccc1O)N(Cc1ccco1)Cc1cccs1`: the Potency entry is “inactive”.

As for `S=C(NCCCc1cnc[nH]1)NCCN(Cc1ccc(Cl)c(Cl)c1)c1ccc(Br)cn1`, the Potency entry was “inactive”.

Take `Cc1ccc(-c2ccc(CNc3nc(-c4ccccc4C(C)C)ncc3F)cc2)cn1`: the Potency result was “inactive”.

As to `N#Cc1c(-c2cccc(Cl)c2)no[n+]1[O-]`, the Potency entry was “inactive”.

Consider `O=C1CCCC2=C1C(c1[nH]ncc1Cl)N=C(Nc1ccccn1)N2` (stereo not given), for which the Potency entry is “inactive”.

With `COc1ccc(NC(=O)C(OC(=O)CNC(=O)c2ccccc2)c2ccccc2)cc1F` (stereo not given), the Potency entry was “inactive”.

Turning to `Fc1cc(Nc2nc(-c3ccncc3)nc3ccccc23)ccc1-c1cccc(C(F)(F)F)c1`, the Potency entry is “inactive”.

`O=C(CNC(=O)c1ccc2cc[nH]c2c1)OC(C(=O)Nc1cc(C(F)(F)F)ccc1Cl)c1ccccc1` (stereo not given): the Potency entry was “inactive”.

For `O=C(Nc1ccc(-c2nc3ccccc3[nH]2)cc1)c1ccc(Oc2ccccc2)cc1`, the Potency result is “inactive”.
